Only a selection was taken, and hits are over-represented in it overall.
TTR transcr act: activators of transthyretin transcription; SH-SY5Y TTR promoter Gaussia luciferase, luminescence; 100% = recombinant luciferase protein wells; activation, % at 16.7 µM; 92,000 tested, 1.3% active;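 active = activation above the mean of all tested compounds plus 3 SD, cut at about 9.5% in these data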;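 note: cells exposed to compounds for one day before reading; 0% = median of all test compound wells on the plate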
HuH7 TTR inh: decreases TTR transcription in HuH7 cells in activator counter-screen; shares compounds with TTR transcr act; HuH7 TTR promoter-Gaussia luciferase reporter, luminescence; inhibition, % at 16.7 µM; 1,100 tested, 4% active; AID 1117279;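 active = average inhibition above the solvent-only control wells' mean plus 3 SD, cut at about 15% in these data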;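 note: 0% = cells with DMSO only and 100% = cells with inhibitor control FD; inhibitors lower well luminescence so higher value means more inhibition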
TTR up confirm: human TTR transcription activation, confirmation; SHSY5Y TTR promoter Gaussia luciferase, luminescence; 100% = purified Lucia enzyme wells, no cells; activation, % at 16.7 µM; 1,100 tested, under 10 active; shares compounds with TTR transcr act; AID 1117280;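 active = mean activation above a set limit taken from the earlier primary screen, cut at about 11% in these data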;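 note: 0% = DMSO-treated cells and 100% = recombinant Lucia luciferase without cells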
* = called active by the depositor.

SMILES | TTR transcr act | others
CCOc1ccccc1NC(=O)Cn1cnc2c(cnn2-c2ccc(C)c(C)c2)c1=O | 10.9* | HuH7 TTR inh=-6.1;TTR up confirm=-0.3
CC(=O)N=c1sccn1CC(=O)c1ccc([N+](=O)[O-])cc1 | -1.1
CCCc1nc(N)c(C#N)c(-c2cccnc2)c1CC | 1.7
CN(Cc1ccc(OC(F)F)cc1)C(=O)C1CCN(S(=O)(=O)c2ccc3c(c2)OCCO3)CC1 | 0.7
Cc1cc(C)cc(OCC(=O)NNC(=O)c2ccoc2C)c1 | 0.6
O=C(NCC1CCCO1)c1ccc2c(=O)n(-c3ccccc3)c(=S)[nH]c2c1 (stereo not drawn) | 1.8
CCOC(=O)c1cnc2cc(-c3ccc(C(C)(C)C)cc3)nn2c1N | -0.5
O=C(O)c1cc(=O)[nH]c2ccc(S(=O)(=O)Nc3ccc(F)cc3)cc12 | -0.3
COc1ccc(NC(=O)CCCC(=O)O)cc1Cl | -0.3
CCN(CC)S(=O)(=O)c1cc([N+](=O)[O-])ccc1N=Nc1c(O)[nH]c2ccccc12 | -1.5
CC(C)OC(=O)c1cc(-c2ccc(C=O)o2)ccc1Cl | 0.0
Nc1nc(-c2ccccc2)cn1/N=C/c1ccccc1 | 1.0
CS(=O)(=O)c1ccc(C(=O)N(CCc2ccccc2)Cc2ccccc2)cc1 | 9.7* | HuH7 TTR inh=-8.1;TTR up confirm=0.9
COc1ccc(Cc2nnc(NC(=O)c3cccs3)s2)cc1OC | 15.1* | HuH7 TTR inh=-30.2;TTR up confirm=0.0
COc1ccc(C(=O)NCCS(=O)(=O)NCC2CCCO2)cc1 (stereo not drawn) | -0.8
CN1CCN(C(=O)/C(=C\c2cccs2)NC(=O)c2ccco2)CC1 | 9.7* | HuH7 TTR inh=3.4;TTR up confirm=-0.8
COc1ccc(CN2CCNC(=O)C2CC(=O)NC2CCCCCC2)c(F)c1 (stereo not drawn) | -0.6
CCOC(=O)C1=C(CSc2nccn2C)NC(=O)NC1c1ccc2c(c1)OCO2 (stereo not drawn) | 0.0
OCCC#Cc1c(-c2ccsc2)sc2ccccc12 | 10.0* | HuH7 TTR inh=-8.1;TTR up confirm=-0.8
CCOC(=O)c1c(C)n(C)c2ccc(OCCN(C)C)cc12 | 4.3
COc1ccc(Cc2nc3ccc(C(=O)N4CCCC4)cc3o2)cc1 | -1.1
Cc1csc(NC(=O)c2ccccc2)n1 | -0.5
O=C1/C(=C/c2ccncc2)N=C2CCCCCN12 | 47.2* | HuH7 TTR inh=-11.9;TTR up confirm=-0.1
Cc1cccc(C)c1NC(=O)c1ccc(OCc2c(C)noc2C)cc1 | -1.1
CC(C)c1cccc(O)c(=O)c1 | 10.1* | HuH7 TTR inh=-7.2;TTR up confirm=-0.9
SMILES | TTR transcr act | others
Cc1cc(C)c(C#N)c(SCc2ccc([N+](=O)[O-])cc2)n1 | 9.5
O=C1/C(=C/c2ccncc2)CCC/C1=C\c1ccncc1 | -6.0
CCOC(=O)C1(Cc2ccccc2C)CCCN(C(=O)CN2CCCCC2=O)C1 (stereo not drawn) | 0.7
C[C@]12C(=O)N(c3cccc(F)c3)C(=O)N1[C@H]1c3ccccc3OC[C@@H]1[C@H]2c1ccccc1 | -1.8
CC(=O)c1c(O)cc(C(C)C)n(-c2ccccc2)c1=O | -1.2
O=C(CN1C(=O)C2C3C=CC(C4CC34)C2C1=O)Nc1cccc2ncccc12 (stereo not drawn) | 0.5
O=C(NCc1nc2ccccc2[nH]1)C1=C[C@H](C2CC2)C[C@H](OCCCCO)O1 | 10.1* | HuH7 TTR inh=-26.0;TTR up confirm=0.0
CC1CC(C)CN(S(=O)(=O)c2ccc3c(c2)oc(=O)n3CC(=O)NCc2cccnc2)C1 (stereo not drawn) | -1.5
CCS(=O)(=O)N1Cc2ccccc2CC1C(=O)Nc1ncc(C)s1 (stereo not drawn) | 1.8
COC(=O)CCN1CCN(S(=O)(=O)c2cccc(Br)c2)CC1 | 2.4
CCc1nnc(NC(=O)c2cccc(S(=O)(=O)N3CCc4ccccc43)c2)s1 | 14.9* | HuH7 TTR inh=13.2;TTR up confirm=-0.5
COCCn1c(N)c(N(Cc2ccccc2)C(=O)c2ccc(C#N)cc2)c(=O)[nH]c1=O | 0.4
CN(C)c1ccc(-c2ccc3oc(-c4ccsc4)cc(=O)c3c2)cn1 | 1.0
CC(=O)c1csc(-c2ccccc2)n1 | -1.1
COc1ccc2sc(-c3ccccc3OC)c(-c3ccc(OC)nc3)c2c1 | 1.4
O=C(Nc1nccs1)c1cccc(NC(=O)C(F)(F)F)c1 | 0.2
Cc1cc2nc(-c3ccco3)cc(C(F)(F)F)n2n1 | -1.0
COc1ccc(NC(=O)CCc2c(C)nn(-c3ccc(N4CCOCC4)nn3)c2C)cc1 | 12.5* | HuH7 TTR inh=-6.1;TTR up confirm=1.0
COc1ccc(CCNC(=O)CSc2nnc(NC(C)=O)s2)cc1OC | -0.8
COc1cccc(C2CC(=O)Nc3cc(OC)c(OC)cc32)c1 (stereo not drawn) | 0.2
COc1cccc(C(O)c2nccn2Cc2ccccc2)c1OC (stereo not drawn) | 1.0
Cc1cc(C)c2cc(CN(CCO)C(=O)Nc3ccc(Cl)cc3)c(=O)[nH]c2c1 | -7.0
CN(Cc1ccccc1)C(=O)c1[nH]cnc1C(=O)NCC(=O)OC(C)(C)C | 10.6* | HuH7 TTR inh=-15.7;TTR up confirm=22.1*
COc1ccc(S(=O)(=O)N2CCCOC2CNC(=O)C(=O)NCc2ccco2)cc1 (stereo not drawn) | 0.1
O=C1CSC(=S)N1c1ccccc1 | 1.7
SMILES | TTR transcr act | others
COC(=O)c1c(N2C(=O)[C@H]3[C@@H](C2=O)[C@]2(C(=O)Nc4c2ccc(C)c4C)N2CCC[C@@H]32)sc(C)c1C | -1.4
COc1nc(Oc2ccc(/C=N/O)cc2)nc(N(C)C)n1 | -0.7
CCCCC(=O)Nc1ccnc(-c2cccnc2)n1 | -0.2
Cc1cc(C)nc(SCC(=O)c2ccc(F)c(C)c2)n1 | 0.3
COc1ccccc1CNC(=O)C1CC2Cn3c(nc4ccccc43)C2N1C (stereo not drawn) | 0.5
CC1(OC(=O)C2CCCC2)C(=O)C=C2C=C(c3ccsc3)N(C3CC3)C=C2C1=O (stereo not drawn) | -3.2
COc1cccc(-c2ccc(SCC(=O)c3ccccc3)nn2)c1 | -0.5
Cn1c(C(=O)N/N=C/c2ccccc2)cc2ccccc21 | -0.2
Cc1ccc(-c2nc(C)sc2CC(=O)OCC(=O)Nc2cccc([N+](=O)[O-])c2)cc1 | 2.5
COc1ccc(C2/C(=C(/O)c3ccc(F)cc3)C(=O)C(=O)N2CCCN(C)C)cc1 (stereo not drawn) | 12.2* | HuH7 TTR inh=-11.2;TTR up confirm=0.8
O=C(Cn1ccc(NC(=O)OCc2ccccc2)nc1=O)NCc1nc2ccccc2[nH]1 | 4.3
COc1ccc(C(=O)Nc2ccc(C(=O)N3CCCC3)cc2)cc1[N+](=O)[O-] | 0.5
CC1(c2nnnn2Cc2ccccc2)CCC(=O)N1CCc1ccccc1F (stereo not drawn) | 11.2* | HuH7 TTR inh=-11.3;TTR up confirm=-0.1
COc1cc(CNCC(O)c2ccccc2)ccc1OCc1ccc(Cl)nc1 (stereo not drawn) | 10.5* | HuH7 TTR inh=-9.1;TTR up confirm=2.6
COc1ccc(Cl)cc1NC(=O)c1nnn(CC(=O)Nc2cc(C)cc(C)c2)c1N | 2.5
CC(=O)Nc1sc2c(c1-c1nc3ccccc3s1)CCN(C)C2 | 2.2
Cc1cc(C)n(CC(=O)Nc2ccccc2)n1 | 0.1
COc1ccc(NC(=O)CSc2nc(N)c3cc4c(nc3n2)CC(C)(C)OC4)cc1 | 4.2
CCOC(=O)CSCC(=O)Nc1ccc(S(=O)(=O)N2CCCCC2)cc1 | -2.1
CC12CC3CC(C)(C1)CC(C(=O)NC(=S)N1CCCCC1)(C3)C2 | 14.0* | HuH7 TTR inh=-6.0;TTR up confirm=-0.3
CCCOc1ccc(C(C)=O)cc1Cc1c(O)nc(SC)[nH]c1=O | -1.8
COc1ccccc1NS(=O)(=O)c1cc(NC(=O)CCNC(C)=O)ccc1C | -0.6
Cn1c(=O)c2c(nc(NCc3ccc4c(c3)OCO4)n2Cc2ccc(F)cc2)n(C)c1=O | -3.4
Nc1ccccc1C(=O)N1O[C@@H]2C=C[C@H]1C2 | 0.1
Cc1ccc2nc(/C(C#N)=C\c3ccc(Oc4ccc([N+](=O)[O-])cn4)cc3)[nH]c2c1 | -1.1
COc1ccc(CCn2c(C)nc3ccccc3c2=O)cc1OC | 0.5
Cc1cc(Cl)cc(C)c1OCCNCc1ccccc1 | -1.9
O=C(c1ccc2c(c1)OCO2)N1CCC2(CC1)Oc1ccc(F)cc1C(=O)C21CC(c2ccc(Cl)cc2)=NO1 (stereo not drawn) | 2.1
O=C(CSc1nc2ccccc2o1)NCC1CCCO1 (stereo not drawn) | -0.2

Source: PubChem BioAssay (The Scripps Research Institute Molecular Screening Center)
